Among all 52,000 compounds or so, about 4,300 (8.3%) were called active. The sample as a whole holds a higher share of actives than the screen did. A number with no mark means an inactive call. No stated cut-off is given here; in the data, active means survival mostly below about 52% (no sharp cut-off); inactive means mostly above about 56%.

The test system of this assay is DeltatarO mutant. Briefly: growth inhibition of S. aureus wild type versus tarO mutant, primary screen, teichoic acid synthesis inhibitors, RN4220, OD600 (AID 463173). Conditions: OD600, 18 h, stronger effect = lower value, screened at 18.75 µg/mL (by protocol).
In the case of `O=C(CSc1cn(CC(=O)N2CCCCCC2)c2ccccc12)Nc1ccccc1F`, the survival is 77%.

For the compound `Cc1ccc(C(=O)COC(=O)c2cc(-c3ccc(Cl)cc3)nc3ccccc23)cc1`, the survival is 136%.

Take `O=C(CN1C(=O)COc2ccc(S(=O)(=O)N3CCCC3)cc21)N1CCN(c2cccc(C(F)(F)F)c2)CC1`: the survival was 79%.

On to `COC(=O)c1cc(NC(=O)CCc2c(C)nc3c4c(C)cc(C)nc4nn3c2C)cc(C(=O)OC)c1`, for which the survival was 56% (active).

Turning to `COc1ccc(OC)c(CNC(=O)c2ccccc2NC(=O)c2nsc3ccccc23)c1`, the survival was 92%.

In the case of `COc1ccc(NC(=O)CCn2nc(-c3ccccc3OC)c3c(C)cc(C)nc32)cc1`, the survival is 70%.

For the compound `CC(C)(C)c1nnc(NS(=O)(=O)c2ccc(F)cc2)s1`, the survival is 82%.

On to `COc1ccccc1N(CC(=O)NCCSCc1ccccc1)S(=O)(=O)c1ccc(C)cc1`, for which the survival was 41% (active).

As for `CCSc1ncc(Cl)c(C(=O)Nc2sc(C(C)=O)c(C)c2C(=O)OC)n1`, the survival is 72%.

For `CC(C)c1nn2c(=O)cc(COC(=O)c3ccccc3NC(=O)C3CCCCC3)nc2s1`, the survival is 90%.

For `O=C(/C=C\c1ccco1)Oc1cccc2cccnc12`, the survival was 2% (active).

As for `O=C(CNS(=O)(=O)c1ccc(Br)s1)N1CCN(c2ccc(F)cc2)CC1`, the survival was 27% (active).

With `Cc1ccc(CCNC(=O)c2cc3sccc3n2Cc2ccc(F)cc2)cc1`, the survival is 87%.

`CCOc1ccc(CNC(=O)CCCn2c(=O)c3cccn3c3ccccc32)cc1`: the survival was 55%.

`Cc1cc(C)c(NC(=O)CSc2nc3nccnc3c(=O)n2CCc2c[nH]c3ccccc23)c(C)c1`: the survival was 48%.

With `COc1cc(C)ccc1OCCSc1nc2ccc(NC(=O)c3ccccc3F)cc2s1`, the survival was 99%.

Turning to `O=C(Nc1sc2c(c1C(=O)NCc1ccco1)CCCC2)c1cc(=O)c2cc(Cl)ccc2o1`, the survival is 38% (active).

Consider `Cc1cccc(Cn2c(COc3ccc(Cl)cc3)nc3ccccc32)c1`, for which the survival was 59%.

As to `O=C(Oc1ccc(F)cc1)c1nc(SCc2ccc(F)cc2)ncc1Cl`, the survival was 79%.

In the case of `COc1ccccc1CNC(=O)C1CCN(S(=O)(=O)c2c(C)noc2/C=C/c2c(C)cc(C)cc2C)CC1`, the survival was 79%.

For `Cc1cccc(CS(=O)(=O)Cc2ccc(C(=O)NCc3ccc(Cl)cc3)o2)c1`, the survival was 130%.

On to `O=S(=O)(Nc1nc2ccccc2nc1Nc1ccccc1Br)c1ccccc1`, for which the survival is 112%.

For the compound `c1ccc(-c2nc3ccccn3c2NC2CCCC2)nc1`, the survival was 1% (active).

Consider `Cc1cc(F)ccc1NC(=O)CN1C(=O)CCc2cc(S(=O)(=O)N3CCOCC3)ccc21`, for which the survival was 76%.

Consider `CC(C)CCOc1ccc(C(=O)NCC2OCCc3ccccc32)cc1` (stereo not drawn), for which the survival is 39% (active).

With `Cc1ccc(OCCCCn2c(-c3ccc(Cl)cc3)nc3ccccc3c2=O)cc1`, the survival was 68%.

In the case of `COc1c(Cl)cc(Cl)cc1C(=O)Nc1cccc(-c2nc3ccccc3o2)c1C`, the survival was 109%.

Take `CCOC(=O)c1ccc(-n2c(-c3ccc(C)cc3)c(C)n3c4c(=O)n(C)c(=O)n(C)c4nc23)cc1`: the survival was 75%.

As to `COc1ccc(CCNC(=O)c2nc(SCc3ccc(C)cc3)ncc2Cl)cc1OC`, the survival was 65%.

Regarding `CCOc1ccc(C2C(C(=O)OC)=C(C)NC3=C2C(=O)c2ccccc23)cc1OC` (stereo not drawn), the survival was 48%.

For the compound `CC(C)NC(=O)CCn1c(SCc2c(F)cccc2Cl)nc2c(sc3ccccc32)c1=O`, the survival is 67%.

On to `CCOc1ccc(C(=O)Nc2ccc(S(=O)(=O)N3CCOCC3)cc2)cc1OCC`, for which the survival is 72%.

For `COc1ccc2c(c1)CC(C(=O)NCCN1CCN(c3cccc(C)c3C)CC1)CO2` (stereo not drawn), the survival is 76%.

Turning to `CCOC(=O)c1c(C)[nH]c(C)c1S(=O)(=O)N(C)CC(=O)Nc1cc(Cl)ccc1OC`, the survival was 117%.

`Cc1oc2ncnc(N3CCCCC3)c2c1C(=O)NCC1CCN(Cc2ccc(F)cc2)CC1`: the survival was 77%.

For `Cc1nc(SCCOc2ccccc2F)[nH]c(=O)c1Cc1ccccc1`, the survival is 75%.

For the compound `COc1cc(OC)c(NC(=O)C2=C(C)C(=O)OC23CCN(C(C)=O)CC3)cc1Cl`, the survival is 75%.

In the case of `Cc1cccc(NC(=O)C(=O)NCCc2sc(-c3ccccc3)nc2C)c1C`, the survival was 79%.

Regarding `CCOC(=O)c1c(C)[nH]c(C)c1S(=O)(=O)NCC(=O)Nc1cccc(SC)c1`, the survival was 66%.

In the case of `CCN(C(=O)c1c(C)oc2ncnc(N3CCCCC3)c12)c1cc(C)ccc1C`, the survival was 95%.

With `COc1cc(NC(=O)c2ccc(-n3cnc4cccnc43)cc2)cc(OC)c1`, the survival is 55%.

As to `Cc1ccc(CSc2nnc(-c3ccc(O)cc3)o2)cc1`, the survival is 84%.

As for `COc1cccc(CNC(=O)CCc2nnc3n(C)c(=O)c4sccc4n23)c1`, the survival is 63%.

Regarding `C=C(C)c1cccc(C(C)(C)NC(=O)NC2CC(C)(C)NC(C)(C)C2)c1`, the survival is 107%.

`COc1cc(C)c(Cl)cc1S(=O)(=O)NCCc1c(C)[nH]c2ccccc12`: the survival was 37% (active).

Take `CN(C)c1ccc(CNC(=O)CCCN2C(=O)CCn3nc(-c4cn(C)c5ccccc45)cc32)cc1`: the survival is 17% (active).

For `O=CN(Cc1ccco1)C1(C(=O)NC2CCCCC2)CCCCC1`, the survival was 76%.

For `CCCc1ccc(C2Sc3ccccc3NC3=C2C(=O)c2ccccc23)cc1` (stereo not drawn), the survival was 94%.

Take `CCC(NC(=O)Nc1cc(OC)ccc1OC)c1c(-n2cccc2)sc2c1CCN(CC)C2` (stereo not drawn): the survival is 88%.

As to `CCOc1ccc(C(=O)Oc2c(Sc3ccccc3)c(C)nn2C(C)(C)C)cc1OCC`, the survival was 57%.

On to `CCCN(C(=O)c1cc2c(s1)-c1ccccc1OC2)c1ccccc1F`, for which the survival was -4% (active).

Regarding `Cc1cccc(NC(=O)COC(=O)CCCC2=NS(=O)(=O)c3ccccc3N2)c1`, the survival is -2% (active).

As for `CCOc1ccc(Cn2c(=O)sc3ccccc32)cc1`, the survival is 85%.

For the compound `CN(C)S(=O)(=O)Nc1ccc(-c2cn3ccsc3n2)cc1`, the survival was 55%.

In the case of `CCCCn1c(SCC(=O)c2ccccc2)nc2c(sc3ccccc32)c1=O`, the survival was 17% (active).

As to `COc1ccc(CCNC(=O)CCCn2c(=O)c3ccccc3n(Cc3c(C)cc(C)cc3C)c2=O)cc1OC`, the survival was 89%.

In the case of `O=S(=O)(NCc1ccc(F)cc1)c1ccc2[nH]c3c(c2c1)CCCC3`, the survival was -1% (active).

As to `Cc1c(Cl)cccc1NC(=O)CSc1nc(=O)[nH]c2c1CCC2`, the survival was 93%.

Source of the values: PubChem BioAssay AID463173 (ICCB-Longwood Screening Facility, Harvard Medical School, 2010).
